Results as given in PubChem BioAssay (NCI).
This is part of a sample that, as a whole, favours compounds with a hit. Of some 83,000 tested, about 20% had one in any assay.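 Treatment: one concentration, 48 hours, 96-well format. Scoring: percent growth, with anything below 10 considered active.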 Active and inactive are the calls of the source.

Legend:
Test in all cases: NCI-60 one-dose screen, 48 h (100 = growth as untreated, 0 = no growth, -100 = all killed)
Settings in all cases: 10 µM unless noted
NCI-H23 lung = test system: NCI-H23 lung
NCI-H226 lung = test system: NCI-H226 lung
NCI-H322M lung = test system: NCI-H322M lung
HOP-62 NSCLC = test system: HOP-62 NSCLC
NCI-H460 lung = test system: NCI-H460 lung
HOP-92 NSCLC = test system: HOP-92 NSCLC
NCI-H522 lung = test system: NCI-H522 lung
A549/ATCC NSCLC = test system: A549/ATCC NSCLC
786-0 renal = test system: 786-0 renal
COLO 205 colon = test system: COLO 205 colon

Measured: growth

Cc1cc(NCc2cc(Nc3ccnc4cc(Cl)ccc34)ccc2F)nc(N2CCN(C)CC2)n1
inactive: NCI-H23 lung 39.3% | NCI-H226 lung 64.1% | NCI-H322M lung 33.8% | HOP-92 NSCLC 45.4% | A549/ATCC NSCLC 23%
active: HOP-62 NSCLC 6.67% | NCI-H460 lung -45.3% | NCI-H522 lung -30.8% | 786-0 renal -69.7% | COLO 205 colon -73.4%

Cc1cccc(NC(=O)N/C(N)=N/c2nc(C)c(C)s2)c1
inactive: NCI-H23 lung 61.9% | NCI-H226 lung 71.3% | NCI-H322M lung 82.7% | HOP-62 NSCLC 55.3% | NCI-H460 lung 20.2% | HOP-92 NSCLC 67.5% | NCI-H522 lung 24.2% | A549/ATCC NSCLC 42.6% | 786-0 renal 83.1% | COLO 205 colon 36%

CC1=CN2C(=O)C3C4=C(CCCC4)SC3N=C2CN1c1c(C)cccc1C (stereo unspecified)
inactive: NCI-H23 lung 91.1% | NCI-H226 lung 71% | NCI-H322M lung 109% | HOP-62 NSCLC 82.5% | NCI-H460 lung 76.6% | HOP-92 NSCLC 55.2% | NCI-H522 lung 77.4% | A549/ATCC NSCLC 82.4% | 786-0 renal 75.9% | COLO 205 colon 110%

COC(=O)c1ccc(C2Nc3ccc(S(=O)(=O)Nc4ccc(C)c(C)c4)cc3C3OCCC23)cc1 (stereo unspecified)
inactive: NCI-H23 lung 59.5% | NCI-H226 lung 85.9% | NCI-H322M lung 96% | HOP-62 NSCLC 87.3% | NCI-H460 lung 86% | HOP-92 NSCLC 66% | NCI-H522 lung 52.6% | A549/ATCC NSCLC 78.8% | 786-0 renal 93.9% | COLO 205 colon 94%

CCCCCCCCCCN(CCCCCCCCCC)CC(=O)c1ccc2cc(Br)c3ccccc3c2c1
active: NCI-H460 lung -65.9%
inactive: NCI-H23 lung 47.4% | NCI-H226 lung 99.4% | NCI-H322M lung 65.7% | HOP-62 NSCLC 96.4% | NCI-H522 lung 63.4% | A549/ATCC NSCLC 82.3% | 786-0 renal 54.1% | COLO 205 colon 104%

CCc1ccccc1-n1c(-c2ccc(Cl)cc2)cc(-c2ccc(OC)cc2)c(C#N)c1=O
inactive: NCI-H23 lung 102% | NCI-H226 lung 108% | NCI-H322M lung 126% | HOP-62 NSCLC 103% | NCI-H460 lung 99.7% | HOP-92 NSCLC 63.5% | NCI-H522 lung 84.8% | A549/ATCC NSCLC 103% | 786-0 renal 92% | COLO 205 colon 117%

C[n+]1cc2c3c(ccc2c2ccc4cc5c(cc4c21)OCO5)OCO3
active: NCI-H23 lung -67% | NCI-H226 lung -87.7% | NCI-H322M lung -93.8% | HOP-62 NSCLC -83.8% | NCI-H460 lung -54.7% | NCI-H522 lung -74.2% | A549/ATCC NSCLC -86.2% | 786-0 renal -87.5% | COLO 205 colon -84.5%

CCCCCCCCCCCCCCCCCCOc1ccc(CC(=O)OCC[N+]2(C)CCCC2)cc1
inactive: NCI-H23 lung 93.2% | NCI-H226 lung 92.6% | NCI-H322M lung 102% | HOP-62 NSCLC 101% | NCI-H460 lung 99.7% | NCI-H522 lung 96.8% | A549/ATCC NSCLC 97.2% | 786-0 renal 96.2% | COLO 205 colon 107%

CNC(=O)CCN1CCN(CC/C=C2\c3ccccc3Sc3ccc(Cl)cc32)CC1
active: A549/ATCC NSCLC -27.4%
inactive: NCI-H23 lung 91% | NCI-H226 lung 121% | NCI-H322M lung 74.8% | HOP-62 NSCLC 102% | NCI-H460 lung 92.6% | NCI-H522 lung 85% | 786-0 renal 75.9% | COLO 205 colon 85.8%

COc1ccc(-c2nc3sccn3c2-c2cc(-c3cc(OC)c(OC)c(OC)c3)on2)cc1
inactive: NCI-H23 lung 88.6% | NCI-H226 lung 116% | NCI-H322M lung 102% | HOP-62 NSCLC 106% | NCI-H460 lung 78.3% | NCI-H522 lung 87.9% | A549/ATCC NSCLC 104% | 786-0 renal 96.6% | COLO 205 colon 94.2%

CCCCCCCCCCCCCCCCCCOc1ccccc1CC(=O)OCCC[N+](C)(C)C
inactive: NCI-H23 lung 46.4% | NCI-H226 lung 78% | NCI-H322M lung 84.3% | HOP-62 NSCLC 67.1% | NCI-H460 lung 80.1% | NCI-H522 lung 36.3% | A549/ATCC NSCLC 54.2% | 786-0 renal 50.7% | COLO 205 colon 16.7%

N/C(=N/N=C/c1ccccc1)N/N=C\c1ccccc1
inactive: NCI-H23 lung 66.6% | NCI-H226 lung 81% | NCI-H322M lung 85.2% | HOP-62 NSCLC 76.5% | NCI-H460 lung 39.8% | NCI-H522 lung 56.8% | A549/ATCC NSCLC 59% | 786-0 renal 56.2% | COLO 205 colon 67.7%

Cn1ccc2c(c1=O)C(=O)c1nccc3c1c-2nc1ccccc13
active: NCI-H23 lung -66.6% | HOP-62 NSCLC -86.6% | NCI-H460 lung -74.7% | NCI-H522 lung -68.5% | A549/ATCC NSCLC -87.4% | 786-0 renal -95.5% | COLO 205 colon -75.5%
inactive: NCI-H226 lung 83.1% | NCI-H322M lung 17.4%

N#Cc1c(-c2ccccn2)[nH]c(=S)[nH]c1=O
inactive: NCI-H23 lung 106% | NCI-H226 lung 103% | NCI-H322M lung 97% | HOP-62 NSCLC 99.9% | NCI-H460 lung 108% | NCI-H522 lung 88.9% | A549/ATCC NSCLC 98% | 786-0 renal 92.2% | COLO 205 colon 110%
